Out of some 360,000 compounds screened, about 17,000 (4.7%) were called active. Not shown: some 5% with an inconclusive outcome. No stated cut-off is given here; in the data, active means activity change below about -50%; inconclusive means mostly about -30% to -49%; inactive means weaker than that. For the sample, actives were picked, then their nearest neighbours and some compounds at random.
experiment: qHTS for Inhibitors of Inflammasome Signaling: IL-1-beta AlphaLISA Primary Screen; conditions: THP-1 LPS/ATP IL-1B secretion, 16 h; at 57.5 µM, active compounds read low
Summary of the method: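 Secreted IL-1B measured by AlphaLISA bead assay after 16 h compound exposure of THP-1 cells; compounds (final up to 57.5 uM) added 1 h before LPS (250 ng/mL) and ATP (1.25 mM) stimulation; lower signal means less secretion.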
On the % scale 0 is the no-effect control and ±100 the full control effect.

Activity change, inactive:
Cc1cccc(C(=O)OCC(=O)Nc2sccc2C(N)=O)c1C -7.19%, COc1ccc(C(C)=O)cc1CN1C(=O)NC2(CCCCC2C)C1=O (centres undefined) -5.22%, O=C1NC[C@H](Cc2ccc(O)cc2)N(C[C@@H]2CCCN2C[C@H](Cc2ccccc2)N2C[C@H](Cc3ccccc3)N(CC3CCCCC3)C(=O)C2=O)C1=O -15.5%, O=S(=O)(/N=C(/Nc1ccccc1)c1ccccc1)c1cccs1 -18.2%, O=C(O)C(CCc1ccccn1)c1ccccc1 (centres undefined) -10.2%, Cc1sc2ncnc(SCC(=O)NC3CCS(=O)(=O)C3)c2c1C (centres undefined) -4.05%, COc1ccc(CCN(C(=O)COc2ccccc2)c2nc(-c3ccccc3)cs2)cc1OC -19.6%, O=C(CSc1ccc(Cl)cc1)NC1CC1 3.85%, Cc1nc2c(OCC(=O)C(C)(C)C)cccn2c1N(C)Cc1cccs1 -25.2%, CC(=O)Nc1ccc(SCC(=O)NC(=O)c2ccc(Cl)cc2)cc1 -2.04%, Cn1nc(-c2ccccc2)c2cc([N+](=O)[O-])ccc21 -13.7%, COc1ccccc1NC(=O)CC(NCCN(C)C)C(=O)O (centres undefined) 12.6%, COC(=O)[C@]12CCCCC=C1N(CCC1=CCCCC1)C(=O)[C@H](CC(=O)NCC1CCCCC1)C2 -28.6%, Cc1ccc(OCC(=O)NC(C)c2ccccc2)cc1C (centres undefined) 9.86%, COc1ccc(OCc2cc(C(=O)N3CCCC3)no2)c2ccccc12 0%, COc1ccc(/C=C(\NC(=O)c2ccc(OC)c(OC)c2)C(=O)NCCc2c[nH]c3ccccc23)cc1 -11.1%, CCOC(=O)[C@]12CCC=C1N(Cc1ccccc1)C(=O)[C@H](CC(=O)N1CCCC1)C2 48.2%, CCCC(=O)N1CCC1(C)C(=O)Nc1ccc(-n2cncn2)cc1 (centres undefined) 0.196%, O=C(COC(=O)c1ccncc1)Nc1ccc2c(c1)OCO2 7.7%, COC(=O)[C@]12CCCCC=C1N(CCC1=CCCCC1)C(=O)[C@H](CC(=O)N1CCSCC1)C2 -3.86%, NC(=O)C1CCN(C(=O)c2cn(-c3ccccc3)nc2-c2cccnc2)CC1 -2.49%, CC(=C/c1ccccc1)/C=N/NC(=O)c1cc(C)oc1C -1.83%, CCc1ccc([C@@H]2CC(=O)[C@@H]3CN(S(=O)(=O)c4ccc(C)cc4)[C@H](c4ccc(Cl)cc4)C[C@@H]3N2S(=O)(=O)c2ccc(C)cc2)cc1 9.82%, O=C(Cn1ccc([N+](=O)[O-])n1)NCc1cccs1 5.04%, CC(C(=O)NC1CCS(=O)(=O)C1)N1C(=O)/C(=C/c2ccc(Cl)cc2)SC1=S (centres undefined) -3.39%, COc1ccc(OCC(O)CNCCNc2nccc(C(F)(F)F)n2)cc1 (centres undefined) -18.5%, COC(=O)C[C@H]1C[C@@H]2c3cc(NC(=O)Nc4ccccc4)ccc3O[C@@H]2[C@@H](CO)O1 9.89%, Cc1cccc(Nc2ccccc2C(=O)NCc2ccco2)c1C 3.14%, NNC(=O)COc1ccc(C2SCCS2)cc1 15.3%, Cc1cccc(C)c1NC(=O)C(c1ccccc1)N1CC(=O)Nc2ccccc21 (centres undefined) -11%, CCOc1c2ccc(C(=O)NCc3ccc4c(c3)OCO4)cc2nn1C -4.17%, COc1cc(C(=S)N2CCOCC2)cc(OC)c1OC(=O)c1ccc([N+](=O)[O-])cc1[N+](=O)[O-] -15.3%, CN(C)C(=O)CCc1ccc2c3c([nH]c2c1)[C@]1(C)[C@@H](C(=O)N2CCCCC2)C[C@H](CC(=O)NCCC2=CCCCC2)C(=O)N1CC3 -30%, Cc1ccc(CC(=O)Nc2ccc(OC(F)F)c(Cl)c2)cc1C 2.16%, CCN(CC)CCNC(=O)C1c2ccccc2C(=O)N(C)C1c1cn(C)c2ccccc12 (centres undefined) 6.05%, O=C(O)c1ccc([N+](=O)[O-])cc1Sc1ccsc1 4.28%, CCCC/C(C)=N/NC(=O)NC1CCCCC1 14.3%, COc1cccc(CNC(=O)COC(=O)CN2C(=O)NC3(CCCCC3C)C2=O)c1 (centres undefined) 8.38%, O=C(CCN1CCCCC1)Nc1ccc(F)c(F)c1 -0.386%, CCNC(=O)c1ccc(OCC(=O)Nc2ccc(F)cc2)c(OC)c1 -5.56%, CN(Cc1ccccc1)C(=O)COc1ccccc1 -10.6%, COc1cccc(-c2noc(C3CCCN(C(=O)c4ccc(F)cc4)C3)n2)c1 (centres undefined) -17.2%, Cc1ccccc1-c1ccc2c(c1)O[C@@H](CN(C)Cc1ccc(C(=O)O)cc1)[C@@H](C)CN([C@H](C)CO)S2(=O)=O 20.6%, COc1cccc(-c2cc3nc(NCCOc4ccccc4Cl)n(C)c(=O)c3s2)c1 33.6%, O=C(COC(=O)c1ccc(O)cc1O)NC(=O)c1ccccc1 13.5%, CCN(CC)C(=O)C1CCCN(Cc2cccc(Cl)c2)C1 (centres undefined) -7.01%, O=C(CN1CCCCC1)N1c2ccccc2Sc2ccc(C(F)(F)F)cc21 -13.4%, CCC1(C)COC(c2ccc(OC)c(OC)c2)OC1 (centres undefined) 10.5%, CC(C(=O)NCC1CCCCC1)N(C)Cc1cccc(Cl)c1 (centres undefined) -16.9%, Cc1ccc(NC(=O)O/N=C/c2cccc([N+](=O)[O-])c2)cc1 -1.61%, COCCNC(=O)CN(Cc1ccco1)C(=O)CCC(=O)Nc1nccs1 -4.97%, CCCNC(=O)c1cc(C2CCCCN2S(=O)(=O)c2cn(C)cn2)on1 (centres undefined) 1.68%, COc1ccc(NC(=O)c2cc(=O)[nH]c3ccccc23)cc1S(=O)(=O)N1CCOCC1 -13.1%, COc1cccc(CNc2nc(NCc3cccs3)nc3ccsc23)c1 -4.63%, CN(CC(=O)NCC(c1ccccc1)N1CCCC1)S(=O)(=O)c1ccc(Cl)cc1 (centres undefined) -22.9%, C/C(=N/Nc1nc(-c2ccccc2)c(CC(=O)O)s1)c1ccccc1 -6.09%, Cc1ccccc1N/N=C/c1ccc(N2CCOCC2)cc1 0.147%, CCc1nc2c(OCCOc3ccccc3)cccn2c1N(C)C(=O)c1cccs1 -18.6%, Cc1cccc(N(CC(=O)N=Nc2c(O)[nH]c3ccccc23)S(C)(=O)=O)c1C 19.5%

Activity change, active:
CCc1ccc(/C=C2\SC(N3CCOCC3)=NC2=O)cc1 -62.4%, COc1ccc(OC)c(NC(=O)C2(C)CCN2C(=O)Cc2ccccc2)c1 (centres undefined) -87.1%, O=S1(=O)CCC(NC(=S)SCc2ccccc2Br)C1 (centres undefined) -69%, C=C(C)COc1ccc(-c2ncncc2-c2ccc(OC)cc2)c(O)c1 -58.4%, Cc1cc(NC(=O)CCN2CCN(Cc3ccccc3)CC2)ccc1Br -54%, COc1ccc(CCNC2=C(Cl)C(=O)N(Cc3ccccc3)C2=O)cc1OC -67.7%, COc1ccc(CSc2nnnn2-c2ccc(O)cc2)cc1F -64.2%, CCN(CC)CCCC(C)n1c2nc(=O)[nH]c(=O)c-2nc2cc(Cl)ccc21 (centres undefined) -77.2%, COc1ccc(NC(=S)NCC2CCN(c3ccc(OC)cc3)C2)cc1 (centres undefined) -82.6%, Cc1ccc2c(C)c(C(=O)N3CCN(c4ccncc4)CC3)oc2c1C -52.1%, O=C(Nc1nc(-c2ccco2)c(-c2ccco2)s1)c1ccco1 -77.4%, COc1cccc(/C(C)=N/Nc2ncc(Cl)cc2Cl)c1 -80.6%, O=C(Cc1ccc(Cl)c(Cl)c1)Nc1ccc(SC(F)F)cc1 -96%, O=C(/C=C/c1ccc([N+](=O)[O-])o1)NNC(=O)c1ccc(F)cc1 -102%, O=C(Cc1ccc(S(=O)(=O)N2CCOCC2)s1)Nc1ccc(Br)c(C(F)(F)F)c1 -61%
